Tau FP inhib = inhibitors of human tau fibril formation. Potency, µM (doses to about 57.7 µM), usual class: inhibitors. AID 1468. P10636. 0.39% of 280,000 active. K18 P301L tau heparin fibrillization, Alexa594 FP, 6 h; further: nearly all actives have a fitted effect of over 55% in size
Target sequence (P10636 561-689 P618L limits assumed): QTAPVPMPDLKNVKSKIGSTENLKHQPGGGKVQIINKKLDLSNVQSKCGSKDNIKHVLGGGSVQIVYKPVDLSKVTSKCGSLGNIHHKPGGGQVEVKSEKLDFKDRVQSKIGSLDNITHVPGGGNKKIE
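Quantitative HTS format: compounds meet 15 uM recombinant K18 P301L tau and Alexa 594-tau tracer in 100 mM sodium acetate pH 7; 20 uM heparin triggers fibrillization at 37 C over 6 hr; FP gives the signal.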
KDM4E inh = inhibitors of human JMJD2E histone demethylase; B2RXH2; JMJD2E catalytic domain, FDH-coupled NADH fluorescence (FDH is formaldehyde dehydrogenase); Potency, µM (titrated, usually from 57.1 µM), most hits filed as inhibitors; 1.6% of 230,000 active; AID 2147; active means well fitted inhibition curve with a large enough effect, not every such curve was filed as active; inconclusive means small, poorly fitted or top-dose-only effect, or another doubt; inactive means no such curve, though single readings can be large or run the other way; further: nearly all actives have a fitted effect of over 50% in size
Target sequence (B2RXH2 1-337 limits assumed): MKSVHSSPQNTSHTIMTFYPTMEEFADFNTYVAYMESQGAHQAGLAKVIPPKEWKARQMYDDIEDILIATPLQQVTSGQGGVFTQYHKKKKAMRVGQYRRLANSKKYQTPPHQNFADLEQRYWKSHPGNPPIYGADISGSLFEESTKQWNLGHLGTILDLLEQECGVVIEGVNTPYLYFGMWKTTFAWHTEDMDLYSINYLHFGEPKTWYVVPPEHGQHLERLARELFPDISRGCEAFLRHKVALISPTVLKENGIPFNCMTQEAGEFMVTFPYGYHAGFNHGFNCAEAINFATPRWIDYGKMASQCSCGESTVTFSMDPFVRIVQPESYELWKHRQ
Tau fibril ThT = blocks human tau fibril formation measured by thioflavin T | P10636 | recombinant tau K18 P301L, heparin-induced fibrillization, ThT fluorescence | Potency, µM (highest dose often 57.4 µM), most hits filed as inhibitors | 2.1% of 270,000 active | AID 1460; further: nearly all actives have a fitted effect of over 55% in size
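In this qHTS, human K18 P301L tau is incubated with compound and heparin for 6 hr at 37 C, and Thioflavin T fluorescence then reports fibril load.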
Lamin A splicing = LMNA splicing modulation; 0.01% of 200,000 active; HeLa LMNA splicing GFP/RFP minigene ratio, 48 h; AID 1487; Potency, µM (highest dose often 46.1 µM), most hits filed as inhibitors; active means well fitted inhibition curve with a large enough effect in the signal ratio, with a control signal flat, not every such curve was filed as active; inconclusive means small, poorly fitted or top-dose-only effect, or effect the other way, or a change in a side signal; the % refers to the signal ratio
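S3 HeLa cells stably expressing lamin A-EGFP splicing minigene plus DsRed2, 600 cells/well, 48 h compound exposure at 37C. Laser-scanning cytometry; analysed as GFP (500-530 nm)/RFP (575-640 nm) total intensity ratio; 0.5% DMSO vehicle.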
CBFb-RUNX1 inh = CBF-beta/RUNX1 interaction disruption; 230,000 tested, under 10 active; Potency, µM (doses to about 59.8 µM), actives largely listed as inhibitors; AlphaScreen CBFb-His/RUNX1-biotin binding, biochemical
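CBF-beta (His) and RUNX1 (biotin), 30 nM each; 20 min preassociation; + compound, 15 min; + beads 50 ng each (Ni, streptavidin), 90 min; RT; AlphaScreen read.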
Tau fluor cs = counter-screen for tau fibril formation inhibitors; tau K18 P301L (four-repeat tau fragment) Alexa594 fluorescence, heparin fibrillization; Potency, µM (highest dose often 57.7 µM); 0.93% of 280,000 active; AID 1463; further: nearly all actives have a fitted effect of over 55% in size
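Human K18 P301L tau (15 uM unlabeled plus 0.24 uM Alexa 594-labeled, final) in 100 mM sodium acetate pH 7 was mixed with compound and 20 uM heparin and incubated 6 hr at 37 C.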
Numbers stand for hits; . = inactive; ? = inconclusive; / = not tested or not shown; [ ] = remark or other dose. Shown are actives, neighbours in structure and some others; about 3.2% of the full set was active somewhere. Unless noted, the call rests on the fitted dose curve; in most records, active means well fitted curve in the direction sought with a large enough effect; inconclusive means small, poorly fitted or top-dose-only effect, or another doubt; inactive means no such curve, though single readings can be large; an effect the other way counts as inactive or inconclusive.

SMILES	Tau FP inhib	KDM4E inh	Tau fibril ThT	Lamin A splicing	CBFb-RUNX1 inh	Tau fluor cs
O=C(O)c1cc([N+](=O)[O-])ccc1Nc1ccccc1	.	.	?	.	.	.
O=C1/C(=C/c2ccc(O)c(O)c2)Oc2cc(O)ccc21	.	16µM	14µM	/	.	?
CCN(CC)c1ccc(NC(=O)c2cnn(-c3ccccc3)c2-n2cccc2)c(C)c1	.	/	?	/	/	.
CC(=O)Nc1cccc(-c2csc(Nc3ccc(C)cn3)n2)c1	.	.	?	.	.	14µM[quencher]
CC1=NN(c2ccccc2)C(=O)C1N=Nc1ccc(C)cc1 (centres undefined)	.	.	.	/	.	.
Cc1ccc(NC(=O)C(Cc2ccccc2)NS(=O)(=O)c2ccc3c(c2)CCC(=O)N3)cc1 (centres undefined)	.	/	.	/	/	.
S=C(NCCC(c1ccccc1)c1ccccc1)Nc1cccc(Cl)c1	14µM	.	.	?	.	7.1µM[quencher]
CCOc1cc(/C=C2\C(=O)N(c3nc(-c4ccc(Br)cc4)cs3)N=C2c2ccccc2)ccc1O	?	.	11.2µM	?	?	?
COc1cccc(-c2nc(S(=O)(=O)c3ccccc3)c(N3CCC(C)CC3)o2)c1	.	/	.	/	/	.
CCCCN(CC)C(=O)c1nn(C)c2c1CSc1ccccc1-2	?	/	.	/	/	14µM[quencher]
Cc1ccc(NC(=O)Cc2c[nH]c3ccccc23)cc1S(=O)(=O)N1CCCCCC1	.	.	.	?	.	14.1µM[quencher]
Cc1oc2c(c1C(=O)NCc1ccccc1F)C1=NCCN1C=N2	.	/	.	?	/	.
O=C(N/N=C/C=C/c1ccco1)c1ccncc1	.	?	.	/	.	.
COC(=O)c1ccc(NC(=O)Nc2ccc(F)cc2)cc1	?	.	?	.	.	?
Cc1cc(C)c2c(c1)NC(=O)C2(O)CC(=O)c1cccs1 (centres undefined)	.	.	?	.	.	.
O=C(O)c1ccccc1N/N=C/c1c(Sc2nnnn2-c2ccccc2)nc2ccccn2c1=O	.	.	7.9µM	?	.	?
CCOc1cccc(CNc2ccc(O)cc2)c1OCc1ccc(Cl)cc1	12.6µM	.	8.91µM	.	.	?
CC(NCC(O)COCCC12CC3CC(CC(C3)C1)C2)c1ccccc1 (centres undefined)	.	.	.	?	.	.
OC1OC[C@@H](O)[C@@H](O)[C@@H]1O (some centres undefined)	/	/	/	/	.	/
CC(=O)NC1CCCN(O)C(=O)/C=C(\C)CCOC(=O)C(NC(C)=O)CCCN(O)C(=O)/C=C(\C)CCOC(=O)C(NC(C)=O)CCCN(O)C(=O)/C=C(\C)CCOC1=O (centres undefined)	.	7.94µM	.	/	.	.
COc1cccc(NC(=O)Nc2cc(NC(=O)Nc3cccc(OC)c3)c(C)nc2C)c1	22µM	.	.	.	?	11µM[quencher]
CNC(=O)NC(=O)COC(=O)c1ccc(-n2c(C)ccc2C)cc1	.	13µM	.	.	?	.
COc1cc(NCc2ccc3nc(N)nc(N)c3c2C)cc(OC)c1OC	?	/	20µM	/	?	?
COc1cc2oc(=O)ccc2cc1O	/	/	/	/	.	/
Nc1nc2c(c(=O)[nH]1)C(c1ccccc1)C1=C(N2)c2ccccc2C1=O (centres undefined)	.	?	6.3µM	/	.	?
SMILES	Tau FP inhib	KDM4E inh	Tau fibril ThT	Lamin A splicing	CBFb-RUNX1 inh	Tau fluor cs
Cc1nn(-c2ccccc2)c2c1C(c1ccc([N+](=O)[O-])cc1)C(C#N)=C(N)O2 (centres undefined)	.	18µM	?	/	.	?
CCOc1ccc(/C=C2/SC(=O)NC2=S)cc1	.	.	3.16µM	?	.	?
Cc1cccc(NC(=O)N2CCc3c(sc4c3CCCC4)C2c2ccc(F)cc2)c1 (centres undefined)	.	/	.	.	/	.
Cc1[nH]c2ccccc2c1/C=N/Nc1nc(Nc2ccccc2)nc(N2CCOCC2)n1	?	.	?	?	.	22µM[quencher]
COc1ccc(CCN(C(=S)Nc2ccccc2)C2CC(=O)N(c3ccccc3)C2=O)cc1 (centres undefined)	.	.	.	.	.	?
Cc1oc(-c2ccc(C(=O)NCc3ccccc3)cc2)nc1CN1CCc2ccccc21	.	/	.	.	/	?
